From PubChem BioAssay (NCATS)
Records with an inconclusive call do not appear. A call without a number means that no potency is given here. A number with no mark means an inactive call. The source made the active and inactive calls. Calls come from the whole dose curve; as a rule, active = well fitted curve in the direction sought with a large enough effect; inconclusive = small, poorly fitted or top-dose-only effect, or another doubt; inactive = no such curve, though single readings can be large; an effect the other way counts as inactive or inconclusive.

Key:
[1] = target: Rap guanine nucleotide exchange factor 3 (Homo sapiens) (UniProt O95398); test: Confirmatory qHTS for antagonist of cAMP-regulated guanine nucleotide exchange factor 3 (EPAC1) (AID 1645880); details: EPAC1 Rap1B-BODIPY-GDP exchange, fluorescence; activity, negative = inhibition: at 115 µM (top of the series); note: nearly all actives have a fitted effect of over 55% in size; note: potency is the fitted concentration of half-maximal effect
Rap guanine nucleotide exchange factor 3 (Homo sapiens), sequence (O95398 whole entry, looked up): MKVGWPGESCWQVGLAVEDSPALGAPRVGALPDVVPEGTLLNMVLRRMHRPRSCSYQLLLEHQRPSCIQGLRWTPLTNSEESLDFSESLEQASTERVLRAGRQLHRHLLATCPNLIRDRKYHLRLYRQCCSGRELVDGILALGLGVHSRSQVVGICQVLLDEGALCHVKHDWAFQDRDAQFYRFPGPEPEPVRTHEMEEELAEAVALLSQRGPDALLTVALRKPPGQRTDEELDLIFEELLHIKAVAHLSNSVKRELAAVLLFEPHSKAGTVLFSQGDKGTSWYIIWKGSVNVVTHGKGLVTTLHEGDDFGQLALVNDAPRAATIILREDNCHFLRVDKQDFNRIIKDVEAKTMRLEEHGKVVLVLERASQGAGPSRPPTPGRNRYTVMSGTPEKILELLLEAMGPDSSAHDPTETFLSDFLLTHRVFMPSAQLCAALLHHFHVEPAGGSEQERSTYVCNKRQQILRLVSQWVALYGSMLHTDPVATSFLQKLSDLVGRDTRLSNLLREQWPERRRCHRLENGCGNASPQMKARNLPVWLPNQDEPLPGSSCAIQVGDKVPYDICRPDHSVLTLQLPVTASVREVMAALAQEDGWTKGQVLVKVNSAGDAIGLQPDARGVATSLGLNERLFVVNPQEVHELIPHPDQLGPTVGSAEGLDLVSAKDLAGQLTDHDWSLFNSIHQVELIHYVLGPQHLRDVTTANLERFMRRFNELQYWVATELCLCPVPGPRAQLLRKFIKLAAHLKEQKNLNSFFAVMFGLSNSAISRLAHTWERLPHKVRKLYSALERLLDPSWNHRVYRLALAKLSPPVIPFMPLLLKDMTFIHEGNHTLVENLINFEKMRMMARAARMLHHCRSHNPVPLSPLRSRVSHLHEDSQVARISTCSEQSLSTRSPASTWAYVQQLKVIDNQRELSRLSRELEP
Summary of the method: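 Released BODIPY-GDP fluoresces less than Rap1-bound BODIPY-GDP; the signal is followed at 480/540 nm at 5-min intervals over 30 min, after 5 min at room temperature. Reactions contain 100 nM EPAC1, 250 nM RAP1B-BODIPY-GDP and 50 uM GDP; results are normalized to ATA and DMSO.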

[2] = target: Rap guanine nucleotide exchange factor 3 (Homo sapiens) (UniProt O95398); test: Confirmatory qHTS for agonist of cAMP-regulated guanine nucleotide exchange factor 3 (EPAC1) (AID 1645881); details: EPAC1 Rap1B BODIPY-GDP exchange fluorescence; series mostly up to 154 µM;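 note: EPAC1 catalysed release of BODIPY-GDP from Rap1B seen as fluorescence loss; nearly all actives have a fitted effect of over 75% in size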
[3] = target: Rap guanine nucleotide exchange factor 4 (Homo sapiens) (UniProt Q8WZA2); test: Confirmatory qHTS for agonist of cAMP-regulated guanine nucleotide exchange factor 4 (EPAC2) (AID 1645884); details: EPAC2 GEF activity, Rap1B-BODIPY-GDP fluorescence; series mostly up to 154 µM;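 note: nucleotide exchange releases bodipy-GDP from Rap1 and this lowers its fluorescence; nearly all actives have a fitted effect of over 65% in size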
Rap guanine nucleotide exchange factor 4 (Homo sapiens), sequence (Q8WZA2 whole entry, looked up): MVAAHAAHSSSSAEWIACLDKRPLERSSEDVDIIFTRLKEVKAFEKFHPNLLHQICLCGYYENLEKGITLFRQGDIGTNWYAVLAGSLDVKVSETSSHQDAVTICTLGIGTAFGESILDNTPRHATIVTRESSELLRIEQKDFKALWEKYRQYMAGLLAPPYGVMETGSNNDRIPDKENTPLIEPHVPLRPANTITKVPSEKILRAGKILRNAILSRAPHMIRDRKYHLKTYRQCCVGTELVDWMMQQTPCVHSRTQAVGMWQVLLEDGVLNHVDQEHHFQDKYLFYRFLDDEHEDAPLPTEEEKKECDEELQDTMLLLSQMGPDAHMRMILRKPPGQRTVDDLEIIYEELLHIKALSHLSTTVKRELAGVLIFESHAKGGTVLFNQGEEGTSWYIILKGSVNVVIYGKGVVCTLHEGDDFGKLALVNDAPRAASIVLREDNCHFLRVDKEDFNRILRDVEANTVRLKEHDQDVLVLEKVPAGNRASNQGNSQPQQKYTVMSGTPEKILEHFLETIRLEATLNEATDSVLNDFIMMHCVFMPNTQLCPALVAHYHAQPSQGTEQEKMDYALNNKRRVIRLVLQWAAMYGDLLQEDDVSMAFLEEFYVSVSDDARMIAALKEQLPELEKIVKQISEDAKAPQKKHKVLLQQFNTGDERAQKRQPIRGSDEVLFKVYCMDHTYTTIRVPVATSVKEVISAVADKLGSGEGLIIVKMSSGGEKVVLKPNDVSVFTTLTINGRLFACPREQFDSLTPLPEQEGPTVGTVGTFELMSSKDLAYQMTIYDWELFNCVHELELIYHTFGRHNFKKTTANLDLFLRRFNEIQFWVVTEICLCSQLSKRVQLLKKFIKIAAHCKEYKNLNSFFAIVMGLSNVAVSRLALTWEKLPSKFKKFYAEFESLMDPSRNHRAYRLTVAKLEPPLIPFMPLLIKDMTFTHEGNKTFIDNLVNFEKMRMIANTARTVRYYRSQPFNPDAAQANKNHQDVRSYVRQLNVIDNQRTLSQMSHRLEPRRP

[4] = target: Rap guanine nucleotide exchange factor 4 (Homo sapiens) (UniProt Q8WZA2); test: Confirmatory qHTS for antagonist of cAMP-regulated guanine nucleotide exchange factor 4 (EPAC2) (AID 1645885); details: EPAC2 Rap1B-BODIPY-GDP exchange fluorescence, biochemical; series mostly up to 12.7 µM; note: nearly all actives have a fitted effect of over 25% in size; note: potency is the fitted concentration of half-maximal effect
[5] = target: Rap guanine nucleotide exchange factor 3 (Homo sapiens) (UniProt O95398); test: Counterscreen qHTS for antagonist of cAMP-regulated guanine nucleotide exchange factor 3 (EPAC1) (AID 1645888); details: Rap1B-BODIPY-GDP nucleotide exchange, fluorescence; series mostly up to 154 µM
Summary of the method: (§1)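 Measured: fluorescence of BODIPY-GDP bound to Rap1B, which falls as exchange proceeds. Conditions include 50 uM competing GDP, 5 and 30 min reads, and a later cAMP challenge for antagonist detection.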

[6] = target: Rap guanine nucleotide exchange factor 3 (Homo sapiens) (UniProt O95398); test: Counterscreen qHTS for agonist of cAMP-regulated guanine nucleotide exchange factor 3 (EPAC1) (AID 1645889); details: EPAC1 Rap1B-BODIPY-GDP exchange, fluorescence; series mostly up to 154 µM; note: nearly all actives have a fitted effect of over 40% in size
Summary of the method: as §1

O=C(c1cc(-c2ccc(Cl)cc2)nc2ccccc12)N1CCC1
Potency [1]: inactive
Potency [2]: inactive
Potency [3]: inactive
Potency [4]: inactive
Potency [5]: inactive
Potency [6]: inactive

CSc1ccc(CC2C(=O)Nc3ccccc32)cc1 (stereo not given)
Potency [1]: inactive
Potency [2]: inactive
Potency [3]: inactive
Potency [4]: inactive
Potency [5]: inactive
Potency [6]: inactive

COc1ccc(-c2cc(C(F)(F)F)nc(SCC(=O)N3CCCCC3C)n2)cc1OC (stereo not given)
Potency [1]: inactive
Potency [2]: inactive
Potency [3]: inactive
outcome [4]: inactive [at 12.7 µM]
Potency [5]: inactive
Potency [6]: inactive

Cc1nc(-[n+]2nc(-c3ccncc3)nn2-c2ccccc2)sc1C
Potency [1]: 22.4 µM (active)
Potency [2]: inactive
activation [3]: 5.19% [at 17.1 µM, percent relative to cAMP agonist control]
Potency [4]: inactive
activity change, negative = inhibition [5]: -23.3% [at 30.8 µM]
activation [6]: 2.91% [at 30.8 µM]

O=C1C(=Cc2ccco2)CCC1=Cc1ccco1
Potency [1]: inactive
Potency [2]: inactive
Potency [3]: inactive
Potency [4]: 60.1 µM (active)
Potency [5]: inactive
Potency [6]: inactive

COc1cnc(-c2ccccc2)c(-c2ccccc2)n1
Potency [1]: inactive
Potency [2]: inactive
activation [3]: 7.78% [at 17.1 µM, percent relative to cAMP agonist control]
Potency [4]: inactive
activity change, negative = inhibition [5]: -6.36% [at 30.8 µM]
activation [6]: -4.28% [at 30.8 µM]

C/C(=N\NC(=O)c1cc(O)ccc1O)c1cccc(NC(=O)c2ccc(Cl)cc2)c1
Potency [1]: 75.7 µM (active)
Potency [2]: inactive
Potency [3]: inactive
Potency [4]: inactive
Potency [5]: inactive
Potency [6]: inactive

N#Cc1c(-c2cccs2)nc(SCc2ccc(Cl)cc2)[nH]c1=O
Potency [1]: 42.6 µM (active)
Potency [2]: inactive
Potency [3]: inactive
Potency [4]: inactive
Potency [5]: inactive
Potency [6]: inactive

COc1ccc(C2CC(c3cccs3)=NN2C(=O)c2ccco2)cc1OC (stereo not given)
Potency [1]: inactive
Potency [2]: inactive
activation [3]: 4.11% [at 17.1 µM, percent relative to cAMP agonist control]
Potency [4]: inactive
activity change, negative = inhibition [5]: -16.2% [at 30.8 µM]
activation [6]: 31.8% [at 30.8 µM]

O=C1CCc2cc(NS(=O)(=O)c3ccc([N+](=O)[O-])cc3)cc3c2N1CC3
Potency [1]: inactive
Potency [2]: inactive
Potency [3]: inactive
Potency [4]: inactive
Potency [5]: inactive
Potency [6]: inactive

COC(=O)COc1ccc(C(c2c(C)[nH][nH]c2=O)c2c(C)[nH][nH]c2=O)cc1
Potency [1]: inactive
Potency [2]: inactive
Potency [3]: inactive
Potency [4]: inactive
Potency [5]: inactive
Potency [6]: inactive

COc1cc(/C=C2\SC(=S)N(CC(=O)O)C2=O)ccc1OS(=O)(=O)c1ccc(C)cc1
Potency [1]: 23.9 µM (active)
Potency [2]: inactive
Potency [3]: inactive
Potency [4]: inactive
Potency [5]: inactive
Potency [6]: inactive

CCc1cc2c(=O)c(-c3nc4ccccc4n3C)coc2c(CN2CCCCC2C)c1O (stereo not given)
Potency [1]: inactive
Potency [2]: inactive
Potency [3]: inactive
Potency [4]: inactive
Potency [5]: inactive
Potency [6]: inactive

CCOC(=O)N1CCN(C(=O)C(C)(C)Oc2ccc(Cl)cc2)CC1
Potency [1]: inactive
Potency [2]: inactive
activation [3]: 3.62% [at 17.1 µM, percent relative to cAMP agonist control]
Potency [4]: 0.239 µM (active)
activity change, negative = inhibition [5]: 6.37% [at 30.8 µM]
activation [6]: 21.9% [at 30.8 µM]

Cc1cccc(NC(=O)c2cc(S(=O)(=O)N(C)c3ccc(F)cc3)ccc2Cl)n1
Potency [1]: inactive
Potency [2]: inactive
Potency [3]: inactive
Potency [4]: inactive
Potency [5]: inactive
Potency [6]: inactive

COC(=O)c1cc2sc(C)cc2n1Cc1ccc(F)cc1Cl
Potency [1]: inactive
Potency [2]: inactive
Potency [3]: inactive
Potency [4]: inactive
Potency [5]: inactive
Potency [6]: inactive

COc1cc2c(cc1OC)CN(C(C)C(=O)N1CCc3ccccc31)CC2 (stereo not given)
Potency [1]: inactive
Potency [2]: inactive
Potency [3]: inactive
Potency [4]: inactive
Potency [5]: inactive
Potency [6]: inactive

COC(=O)CCNC(=O)NC(CCC(C)C)c1c(-n2cccc2)sc2c1CCN(C)C2 (stereo not given)
Potency [1]: inactive
Potency [2]: inactive
Potency [3]: inactive
Potency [4]: inactive
Potency [5]: inactive
Potency [6]: inactive

Cc1ccc(S(=O)(=O)N2CC(C(=O)O)=CC[C@H]2c2ccc(Cl)cc2)cc1
Potency [1]: inactive
Potency [2]: inactive
Potency [3]: inactive
Potency [4]: inactive
Potency [5]: inactive
Potency [6]: inactive

CCCCn1nnc(NC(=O)c2ccco2)n1
Potency [1]: inactive
Potency [2]: inactive
activation [3]: 6.58% [at 17.1 µM, percent relative to cAMP agonist control]
Potency [4]: inactive
activity change, negative = inhibition [5]: 4.22% [at 30.8 µM]
activation [6]: 0.136% [at 30.8 µM]

COc1ccc(Cl)cc1NC(=O)CN1CCc2ccccc21
Potency [1]: inactive
Potency [2]: inactive
activation [3]: 2.78% [at 17.1 µM, percent relative to cAMP agonist control]
Potency [4]: inactive
activity change, negative = inhibition [5]: -6.37% [at 30.8 µM]
activation [6]: 14.8% [at 30.8 µM]

COc1ccc(C)cc1Cn1nnc2ccccc21
Potency [1]: inactive
Potency [2]: inactive
Potency [3]: inactive
Potency [4]: inactive
Potency [5]: inactive
Potency [6]: inactive

COc1cc2c(c(OC)c1OC)C(c1ccc3c(c1)OCO3)CC(=O)O2 (stereo not given)
Potency [1]: inactive
Potency [2]: inactive
activation [3]: 4.62% [at 17.1 µM, percent relative to cAMP agonist control]
Potency [4]: inactive
activity change, negative = inhibition [5]: -9.71% [at 30.8 µM]
activation [6]: 18.7% [at 30.8 µM]

CC1CCC/C(=C\Nc2ccc(O)cc2)C1=O (stereo not given)
Potency [1]: inactive
Potency [2]: inactive
activation [3]: 6.29% [at 17.1 µM, percent relative to cAMP agonist control]
Potency [4]: inactive
activity change, negative = inhibition [5]: -12.6% [at 30.8 µM]
activation [6]: 3.58% [at 30.8 µM]

O=c1c(-c2ccc(F)cc2)[n+]([O-])c2ccccc2n1OCc1ccccn1
Potency [1]: inactive
Potency [2]: inactive
activation [3]: -8.77% [at 17.1 µM, percent relative to cAMP agonist control]
Potency [4]: inactive
activity change, negative = inhibition [5]: 1.53% [at 30.8 µM]
activation [6]: 6.02% [at 30.8 µM]

CCCCn1cc2c(c1-c1ccccc1Br)c(=O)n(C)c(=O)n2C
Potency [1]: inactive
Potency [2]: inactive
Potency [3]: inactive
Potency [4]: inactive
Potency [5]: inactive
Potency [6]: inactive

CCN1C(=O)/C(=C/c2ccc(OCc3ccc(C(=O)O)cc3)c(Cl)c2)NC1=S
Potency [1]: 42.6 µM (active)
Potency [2]: inactive
Potency [3]: inactive
Potency [4]: inactive
Potency [5]: inactive
Potency [6]: inactive

[O-][n+]1c2ccccc2[n+]([O-])c2cc(O)ccc21
Potency [1]: 37.9 µM (active)
Potency [2]: inactive
Potency [3]: inactive
Potency [4]: inactive
Potency [5]: inactive
Potency [6]: inactive

CSc1ccc(CCNC(=O)c2csc3c2CCCCC3)cc1
Potency [1]: inactive
Potency [2]: inactive
Potency [3]: inactive
outcome [4]: inactive [at 12.7 µM]
Potency [5]: inactive
Potency [6]: inactive

O=C(NCc1ccco1)c1sc(=S)n2c1[nH]c(=O)c1ccccc12
Potency [1]: 14.1 µM (active)
Potency [2]: inactive
activation [3]: 1.94% [at 17.1 µM, percent relative to cAMP agonist control]
Potency [4]: inactive
activity change, negative = inhibition [5]: 3.28% [at 30.8 µM]
activation [6]: -8.6% [at 30.8 µM]

CSc1ccccc1NC(=O)CN(c1ccccc1)S(=O)(=O)N(C)C
Potency [1]: inactive
Potency [2]: inactive
Potency [3]: inactive
Potency [4]: inactive
Potency [5]: inactive
Potency [6]: inactive

Cc1cc2oc(=O)cc(CN3CCCC3)c2cc1Cl
Potency [1]: inactive
Potency [2]: inactive
activation [3]: -3.71% [at 17.1 µM, percent relative to cAMP agonist control]
Potency [4]: inactive
activity change, negative = inhibition [5]: 3.14% [at 30.8 µM]
activation [6]: 28.8% [at 30.8 µM]

Cn1cc([C@]2(O)C(=O)Nc3c(F)cccc32)c2ccccc21
Potency [1]: inactive
Potency [2]: inactive
Potency [3]: inactive
Potency [4]: inactive
Potency [5]: inactive
Potency [6]: inactive

CCOc1ccc(/C=C2\SC(=S)NC2=O)cc1OC
Potency [1]: 15.1 µM (active)
Potency [2]: inactive
Potency [3]: inactive
Potency [4]: inactive
Potency [5]: inactive
Potency [6]: inactive

CN(Cc1ccc(Cl)cc1Cl)C(=O)CN1C(=O)NC2(CCCC2)C1=O
Potency [1]: inactive
Potency [2]: inactive
Potency [3]: inactive
Potency [4]: inactive
Potency [5]: inactive
Potency [6]: inactive

Cc1ccc(Cc2cnc(N3C(=N)SC(c4ccccc4)C3=O)s2)cc1 (stereo not given)
Potency [1]: inactive
Potency [2]: inactive
activation [3]: 9.77% [at 17.1 µM, percent relative to cAMP agonist control]
Potency [4]: inactive
activity change, negative = inhibition [5]: -12.3% [at 30.8 µM]
activation [6]: 27.7% [at 30.8 µM]

COC(=O)c1cc2ccsc2n1Cc1cccc(F)c1
Potency [1]: inactive
Potency [2]: inactive
Potency [3]: inactive
Potency [4]: inactive
Potency [5]: inactive
Potency [6]: inactive

CCC(C)Sc1nc2c(c(=O)[nH]c(=O)n2C)n1CC(O)COc1cccc2ccccc12 (stereo not given)
Potency [1]: inactive
Potency [2]: inactive
Potency [3]: inactive
Potency [4]: inactive
Potency [5]: inactive
Potency [6]: inactive

Fc1ccc(-c2ccc3nccn3c2)cc1Cl
Potency [1]: inactive
Potency [2]: inactive
activation [3]: 2.32% [at 17.1 µM, percent relative to cAMP agonist control]
Potency [4]: inactive
activity change, negative = inhibition [5]: -1.11% [at 30.8 µM]
activation [6]: 10.1% [at 30.8 µM]

Cn1cc(C(=O)C(=O)N2CCCCC2)c2ccccc21
Potency [1]: inactive
Potency [2]: inactive
Potency [3]: inactive
Potency [4]: inactive
Potency [5]: inactive
Potency [6]: inactive
